This is a sample that favours compounds with a hit; in the whole collection about 2.4% have one here.
D2 antag: antagonizes the human D2 dopamine receptor | P14416 | HEK293 TREx D2 cells, calcium flux, dopamine EC80 | inhibition, % at 10 µM | 340,000 tested, 2% active; in the data active means inhibition above about 30%; inactive means below that, where a call was filed
Target sequence (P14416 whole entry, looked up): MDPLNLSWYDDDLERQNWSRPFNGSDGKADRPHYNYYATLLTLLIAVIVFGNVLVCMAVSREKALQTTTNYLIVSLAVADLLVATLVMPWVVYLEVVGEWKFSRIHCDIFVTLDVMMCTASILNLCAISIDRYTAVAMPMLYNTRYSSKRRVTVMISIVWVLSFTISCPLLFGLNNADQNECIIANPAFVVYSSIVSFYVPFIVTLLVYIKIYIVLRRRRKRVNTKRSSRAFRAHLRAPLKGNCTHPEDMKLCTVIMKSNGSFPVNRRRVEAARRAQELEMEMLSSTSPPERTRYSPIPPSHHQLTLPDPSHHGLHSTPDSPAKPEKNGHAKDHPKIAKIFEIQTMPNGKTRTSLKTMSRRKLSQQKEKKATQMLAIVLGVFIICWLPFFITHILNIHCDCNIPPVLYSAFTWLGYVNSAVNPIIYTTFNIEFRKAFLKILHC
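Dopamine at EC80 is the agonist stimulus; test compounds precede it by 180 s. Calcium flux read kinetically in a force-coupled, inducible HEK293 T-REx D2 cell line.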
D2 PAM-1: D2 dopamine receptor (human) potentiation | P14416 | HEK293 T-REx D2, calcium flux, EC20 dopamine potentiation | potentiation, % at 10 µM | 340,000 tested, 0.34% active | AID 485347;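 active means potentiation over 3 SD above the plate norm, cut at about 30% in these data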
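Tetracycline-induced Hek293 Trex D2 cells, force-coupled to calcium, loaded with no-wash calcium dye. Compound added with 180 s kinetic read for agonism, then EC20 dopamine and a further 180 s read for potentiation.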
D2 ag-1: agonists of human D2 dopamine receptor (beta-arrestin); P14416; DiscoveRx PathHunter D2 beta-arrestin, luminescence, 90 min; 100% = 57 uM dopamine signal; 360,000 tested, 0.084% active; activation, % (concentration not given with the values); in the data active means activation above about 40%
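DiscoveRx PathHunter D2 beta-arrestin cells (2,100/well) attached overnight, then compound-stimulated 90 min at 37 C in HBSS/10 mM HEPES/0.1% Tween-20 buffer; beta-galactosidase complementation read by luminescence after 1 h at ambient temperature. Dopamine 57 uM final (EC100) as control.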
D2 PAM-2: positive allosteric modulators of human D2 dopamine receptor | DiscoveRx D2 beta-arrestin cells, luminescence, 90 min; 100% = 57 uM dopamine signal | 360,000 tested, 0.23% active | P14416 | potentiation, % (test concentration not listed); in the data active means potentiation above about 50%
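PathHunter beta-arrestin assay in DiscoveRx D2 cells. Compounds were added with an EC20 of dopamine (50 nM final) for 90 min at 37 deg C. Luminescence was read 1 h after detection reagent, with 57 uM dopamine as the EC100 control.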
D2 ag-2: agonists of human D2 dopamine receptor. 340,000 tested, 0.53% active. activation, % at 2 µM. P14416. HEK293 T-REx D2 cells, calcium flux agonist mode;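 active means activation over 3 SD above normal in the single-dose calcium agonist read, cut at about 30% in these data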
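Agonism is scored from calcium flux in a force-coupled, inducible HEK293 cell line expressing D2, read kinetically for 180 s after compound addition against dopamine controls.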
Of the large screens only hits and unclear results are named; the others gave an inactive call.

Cc1cc(=O)n(CC(C)O)c(O)c1C#N (centres undefined)	D2 PAM-2 62
O=C(CSc1nc2ccccc2o1)Nc1nc(-c2ccccc2)cs1	D2 antag 30
CCOC(=O)c1cccc(-n2nnc3c(sc4nc(C)c(Br)c(C)c43)c2=O)c1	none (no result: D2 antag, D2 ag-1, D2 PAM-2, D2 ag-2)
Cc1ccc(S(=O)(=O)NC(CC(=O)O)c2cccs2)cc1 (centres undefined)	none
O=S(=O)(c1ccc(Cl)cc1)c1nnn2c1nc(N1CCCCC1)c1sccc12	none (no result: D2 antag, D2 ag-1, D2 PAM-2)
CC(=O)c1c(C)[nH]c(C(=O)N(C)CC(=O)Nc2ccc(Cl)c(C(F)(F)F)c2)c1C	D2 antag 39.3
O=C(COC(=O)CCCC1=NS(=O)(=O)c2ccccc2N1)Nc1ccccc1	D2 PAM-1 38
CCCN1CCC(Oc2cccc(C(=O)NCCc3ccccc3)c2)CC1	D2 PAM-1 31.2
Cc1ccc(Cn2c(=N)c(C(=O)NCc3ccco3)cc3c(=O)n4ccccc4nc32)cc1	D2 antag 83
COc1ccc(NC(=O)c2ccc3ccccc3c2)cc1	none
CCN(C(=O)c1coc(=O)c2ccccc12)c1ccccc1C	none (no result: D2 antag, D2 PAM-1, D2 ag-1, D2 PAM-2)
CC1CCCN(S(=O)(=O)c2ccc(C(=O)Nc3nnc(-c4ccccn4)o3)cc2)C1 (centres undefined)	D2 antag 35
Cc1cc(C)c(NC(=O)COC(=O)c2cccc3c2C(=O)c2ccccc2C3=O)c(C)c1	D2 PAM-2 55
Cc1ccc(S(=O)(=O)N2CCN(C(=O)COC(=O)CNC(=O)c3ccccc3)CC2)c(C)c1	D2 antag 33
CC(C)(C)c1ccc(S(=O)(=O)NCc2ccc3c(c2)CCN3C(=O)c2ccccc2)cc1	none (no result: D2 antag, D2 ag-1, D2 PAM-2, D2 ag-2)
Brc1ccc(-c2noc(COc3ccc4c(c3)CCC4)n2)o1	D2 antag 43
Cc1ccc(C2CC(C(F)(F)F)n3ncc(C(=O)NCc4ccco4)c3N2)cc1 (centres undefined)	D2 antag 37.2
COC(=O)c1[nH]c2c(c1C)C(=O)CC(c1ccc(OC)c(OC)c1)C2 (centres undefined)	none (no result: D2 antag, D2 PAM-1, D2 ag-2)
CCOC(=O)N1CCc2c(sc(NCc3cccc(F)c3)c2C(=O)Nc2ccc(OCC)cc2)C1	none (no result: D2 antag, D2 ag-1, D2 PAM-2)
CCC1(c2ccc(Cl)cc2)NC(=O)N(CC(=O)NCc2ccc(F)cc2)C1=O (centres undefined)	none
COc1ccc(Cn2c(O)c(C=Nc3ccccc3C(=O)O)c3ccccc3c2=O)cc1	D2 antag 32
CCN(CC)C(=O)N1c2ccccc2C=Cc2ccccc21	none
CCOC(=O)c1cccc(NC(=O)N2CCC(CN3CCCCCC3)CC2)c1	none (no result: D2 antag, D2 PAM-1, D2 ag-1, D2 PAM-2)
COCCSc1ccccc1C(=O)NCCCn1ccnc1	D2 antag 39
Cc1cc(C)c2[nH]c(=O)c(C(c3nnnn3CC3CCCO3)N3CCC(C)CC3)cc2c1 (centres undefined)	D2 antag 37
Cn1c(=S)[nH]c2scc(-c3cccs3)c2c1=O	D2 PAM-2 67 (no result: D2 antag, D2 PAM-1, D2 ag-2)
O=C(/C=C/c1cccs1)NC1CCCC1	none
CCOc1ccc(NC(=O)c2cc(OC)nc3ccccc23)cc1	D2 antag 57
COc1ccc(CCN2C(=O)c3[nH]nc(-c4ccccc4O)c3C2c2cccc(OC)c2)cc1 (centres undefined)	none (no result: D2 antag, D2 ag-1, D2 PAM-2)
CCc1nnc(NC(=O)CSc2nnc(-c3ccncc3)n2C)s1	D2 PAM-1 30.6
Cc1ccc(C(=O)N/N=C\c2ccc(-c3ccc(Cl)cc3)o2)cn1	D2 PAM-1 30
COc1ccccc1CNC(=O)c1ccc(Cn2c(SCc3ccccc3)nc3cccnc32)cc1	none (no result: D2 antag, D2 ag-1, D2 PAM-2)
Cc1ccc(Nc2nnc(-c3ccc(C)c(S(=O)(=O)N4CCOCC4)c3)c3ccccc23)c(C)c1	none (no result: D2 antag, D2 ag-1, D2 PAM-2)
Cc1cc(C)c(C)c(OCCCCN(C)Cc2ccccc2)c1	D2 antag 31
CCN(Cc1ccccc1)C(=O)Cn1c(=O)n(-c2cccc(C)c2)c(=O)c2c1c1cc(C)ccc1n2C	none (no result: D2 antag, D2 ag-1, D2 PAM-2)
COc1ccc(C(=O)Oc2cc(N)n(S(=O)(=O)c3ccc(C)cc3)n2)cc1	D2 antag 38
COc1ccc(C(O)c2nc(-c3cccc(CO)c3)cs2)cc1 (centres undefined)	none (no result: D2 antag, D2 PAM-1, D2 ag-2)
Cc1sc2nc(C3CC3)nc(SCC(=O)N3CCc4ccccc4C3)c2c1C	none
CC1(C(=O)NCC2CC2)Cc2c(-c3cccc(C(F)(F)F)c3)ccnc2O1 (centres undefined)	none (no result: D2 antag, D2 PAM-1, D2 ag-2)
O=C(c1ccc(F)cc1)C1CCN(C(=O)c2ccc(F)cc2)CC1	D2 antag 41.0
Cc1ccc(OCc2cc(C(=O)N(C)Cc3nccn3C)no2)cc1C	none
C/C(=C\C(=O)c1ccccc1)Nc1ccc(O)cc1	D2 ag-1 inconclusive, D2 PAM-2 56
C/C(=N\NC(=S)Nc1cc(S(=O)(=O)N2CCOCC2)ccc1Cl)c1ccc(N2CCOCC2)cc1	D2 antag 35
CC(C)CN1C(=O)c2ccc(C(=O)NCc3ccccn3)cc2C1=O	none
CC(C)c1cccc(C(C)C)c1NC(=O)c1ccccc1	D2 antag 43
CCOc1ccccc1OCCN1CCCC1	none
Cc1ccc(S(=O)(=O)/N=C2\C=C(NS(=O)(=O)c3ccccc3)C(=O)c3ccccc32)cc1	none (no result: D2 antag, D2 PAM-1, D2 ag-2)
COc1ccc(OC)c(CN2CCN(Cc3cc(=O)oc4cc(O)ccc34)CC2)c1	D2 antag 34
COc1ccc(C(CC(=O)O)NC(=O)C2CCCCC2)cc1 (centres undefined)	none
O=C(CCN1CCc2ccccc2C1)Nc1cccc(F)c1	D2 antag 60 (no result: D2 PAM-1)
COc1ccc(OC)c(S(=O)(=O)N2CC=C(c3c(C)n(CC(=O)N4CCCC4)c4ccccc34)CC2)c1	none (no result: D2 antag, D2 ag-1, D2 PAM-2)
COc1cc(C(=O)NCC(c2cccs2)N(C)C)cc(Cl)c1OC(C)C (centres undefined)	D2 antag 34.5
Cc1ccc(CN=c2c([N+](=O)[O-])nn(-c3cccc(Cl)c3)n2O)cc1	D2 ag-1 inconclusive, D2 PAM-2 inconclusive
Cc1cc(C)n(CCNC(=O)c2ccco2)n1	D2 PAM-1 31
O=C1C(=O)N(C2CCN(C(=O)c3cccc(Cl)c3)CC2)CCN1Cc1ccc(F)cc1	none (no result: D2 antag, D2 ag-1, D2 PAM-2)
O=C(N/N=C/c1ccsc1)C1CC1	D2 PAM-1 39.6
Cc1c(C(=O)N2CCCC2)oc2c1-c1nn(CC(=O)NCCCN3CCCCC3)cc1CC2	D2 antag 37.3
Cc1cc(C)c(S(=O)(=O)NCc2csc(-c3ccccc3)n2)c(C)c1	none (no result: D2 antag, D2 ag-1, D2 PAM-2)
Cc1nnc2ccc(-c3ccc(NS(C)(=O)=O)cc3)nn12	D2 antag 33
CCCCNC(=O)CCC(=O)Nc1ccc2nc(N3CCN(C)CC3)cc(C)c2c1	none
Cc1cc(=O)[nH]c(SCC(=O)Nc2ccc3c(c2)CCC3)c1C#N	D2 antag 36
O=C(c1ccc(Br)s1)N1CCN(Cc2ccc3c(c2)OCO3)CC1	D2 antag 78.4
COc1ccc(OC)c(NS(=O)(=O)c2ccc(-c3cc(C)no3)s2)c1	none (no result: D2 antag, D2 ag-1, D2 PAM-2)
COc1ccc(CNC(=O)C2CCN(S(=O)(=O)c3cccc(C(F)(F)F)c3)CC2)cc1	none
COc1cccc(Cn2ccn(-c3ccc(F)cc3)c(=O)c2=O)c1	none (no result: D2 antag, D2 ag-1, D2 PAM-2)

Screening results deposited in PubChem BioAssay by National Center for Advancing Translational Sciences (NCATS).
